# This is a sample that favours compounds with a hit; in the whole collection about 5.5% have one here.
# ELG1 DNA repair: blocks ELG1-dependent DNA repair in HEK293T cells | HEK293T ELG1-luciferase reporter, luminescence, 16 h; DNA damage induced by 5-fluorouridine | Potency, µM (highest dose often 46.1 µM), most hits filed as inhibitors | 2.3% of 330,000 active | AID 504467; also: nearly all actives have a fitted effect of over 55% in size
#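 DMSO vehicle served as the neutral condition. Each well held 2,000 cells given 5-fluorouridine plus compound; after 16 hr at 37 °C/5% CO2, ONE-Glo was added and luciferase measured 30 min later.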
# Giardia killer: kills Giardia lamblia. 0.15% of 340,000 active. activity change, % at 7.66 µM, hits read low. Giardia lamblia trophozoite viability; in the data active = activity change below about -80%; inconclusive = between about -30% and that limit;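 also: parasites exposed to compound for two days anaerobically before the ATP read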
#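 Trophozoites 100 cells/well + cpd; 48 hrs, 37 deg C, anaerobic. ATPLite 1-Step added, 15-30 min RT, luminescence read (ATP-based viability).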
# Sfp PPTase inh: inhibitors of Bacillus subtilis Sfp phosphopantetheinyl transferase; Q9F4F7; Biochemical Sfp PPTase activity, qHTS; Potency, µM, actives largely listed as inhibitors; 3.5% of 310,000 active; AID 1490;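 also: the enzyme is Sfp with the accession as filed and its product quenches rhodamine fluorescence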
#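 Buffer: 50 mM Hepes-Na pH 7.6, 10 mM MgCl2, 0.01% Nonidet P-40, 0.01% BSA. Enzyme 15 nM, pre-exposed to compound 15 min; substrates then added and fluorescence change tracked over 30 min.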
# FBPA coupling cs: coupling enzyme interference in Giardia aldolase counter-screen; coupling enzyme system counterscreen, AmpLite Red fluorescence; activity change, negative = inhibition, % at 58.2 µM, hits read low; 0.67% of 290,000 active; AID 2472; in the data active = activity change below about -30%
#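 Compounds tested against the coupling enzymes alone at 57.5 uM final; readout was AmpLite Red fluorescence (525/598 nm) after 20 min at RT.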
# Numbers stand for hits; 0 = inactive; ? = inconclusive; - = no result given; ! = not confirmed by another sample. Unless noted, calls follow the shape of the dose curve; as a rule, active = well fitted curve in the direction sought with a large enough effect; inconclusive = small, poorly fitted or top-dose-only effect, or another doubt; inactive = no such curve, though single readings can be large; an effect the other way counts as inactive or inconclusive.
SMILES,ELG1 DNA repair,Giardia killer,Sfp PPTase inh,FBPA coupling cs
COc1cc(Cl)c(C)cc1NC(=O)CCN1C(=O)NC(C)(C)C1=O,0,0,-,-
COc1ccc(Nc2nc(NCc3ccco3)nc(N/N=C/c3ccccc3)n2)cc1,2.6µM,0,0,0
N#Cc1c2ccc([N+](=O)[O-])cc2[n+]([O-])n1-c1ccccc1,10µM,-,-,-
CC(=O)n1c(-c2ccccc2)c(CO)c2ccccc21,0,0,0,0
CCCCCCCCOC(=O)c1c(CSC(=N)N)n(C)c2cc(Br)c(OC(C)=O)cc12,?,0,40µM,0
Cc1ccc(C)c2[nH]c(=O)c(CCNS(=O)(=O)c3ccccc3)cc12,?,0,0,0
Cc1noc(C)c1CSCC(=O)Nc1ccc(S(=O)(=O)C(F)F)cc1,0,0,-,-
COc1cc(C[C@@H]2C(=O)OC[C@H]2Cc2ccc(OC)c(OC)c2)ccc1O,0,0,-,-
Cc1cccc(NC(=O)c2cc(-c3ccco3)nc3ccccc23)n1,?,0,22µM,0
COc1ccccc1CNCc1cc(OC)c(OC)cc1OC,0,0,0,0
COc1cc(OC)cc(C2=Nn3c(nnc3-c3ccccc3O)SC2)c1,-,-,0,0
COc1cccc(/C=N/n2c(-c3ccco3)nc3ccccc3c2=O)c1,18µM,0,0,0
Cc1ccc(S(=O)(=O)CCC(=O)N2CCN(c3ccc([N+](=O)[O-])cc3)CC2)cc1,?,0,0,0
OCc1cc([C@@H](O)CNCCCCCCOCCCCc2ccccc2)ccc1O,-,-,0,0
CCOc1cc2c(C#N)c(N3CCCC3)nc(N)c2c(N)n1,-,0,-,-
C/C(=N\Nc1nccnc1Cl)c1ccc([N+](=O)[O-])cc1,?,0,79µM,0
COc1cc(-c2cc(-c3ccccc3)nc(SCC(=O)O)c2C#N)cc(OC)c1OC,?,0,0,0
Cn1c(O)c(N=Nc2nc(-c3ccccc3)cs2)c2ccccc21,?,0,56µM,0
CCCn1c(=O)c2[nH]c(-c3ccccc3)nc2n(CCC)c1=O,-,-,0,0
O=C(c1ccc2nc(-c3ccco3)c(-c3ccco3)nc2c1)N1CCN(c2ccccc2)CC1,?,0,?,-40.0
Cc1noc(C)c1S(=O)(=O)Nc1ccc(C(C)C)cc1,0,0,0,0
CC1Sc2ccc(S(=O)(=O)N3CCC(C(=O)N(C)Cc4ccccc4)CC3)cc2NC1=O (stereo not given),7.3µM,0,0,-
COc1ccccc1CNc1ccnc(-c2ccc3c(c2)OCO3)n1,-,-,50µM,0
Oc1c(CN2CCCCC2)cc(Br)c2cccnc12,?,0,45µM,0
CC(=O)c1cccc(Nc2ncnc3ccc(Br)cc23)c1,18.3µM,0,0,0
SMILES,ELG1 DNA repair,Giardia killer,Sfp PPTase inh,FBPA coupling cs
CC(C)c1ccc(C2NC(C(=O)O)CS2)cc1 (stereo not given),0,0,50µM,0
Cc1cccc(C(=O)NN2C(=O)C3C(c4ccccc4)C=CC(c4ccccc4)C3C2=O)c1 (stereo not given),0,0,0,0
CC(C)N(C(=O)[C@H]1CC(CC(=O)NC(C)(C)C)C(=O)N2CCc3c([nH]c4ccccc34)[C@]12C)C(C)C (stereo not given in full),0,0,-,-
COC(=O)CCC(=O)OC1(C)C(=O)C=C2C=C(C3CC3)N(C3CCCC3)C=C2C1=O (stereo not given),0,0,0,-35!
CC(=O)OCCNc1cc(Sc2nc3ccccc3[nH]2)c2nonc2c1[N+](=O)[O-],?,0,1.6µM,0
COc1ccccc1N1CCN(C(=O)CCc2nnc3ccc(N4CCC(C)CC4)nn23)CC1,?,0,0,0
COc1ccc(-c2csc(NC(=O)C3CC(=O)N(Cc4ccccc4)C3)n2)cc1OC (stereo not given),11.6µM,0,0,-
COc1ccc2c(c1)C(=O)[C@@H](OC(=O)NC1CCCC1)[C@H](c1ccc(OC)c(Br)c1)O2,-,-,0,0
CC[C@H](C)[C@H](NC(=O)[C@H](CCC(=O)O)NC(=O)[C@@H](N)CO)C(=O)N[C@@H](CCC(N)=O)C(=O)N[C@@H](CC(C)C)C(=O)N[C@@H](CCSC)C(=O)N[C@@H](Cc1cnc[nH]1)C(=O)N[C@@H](CC(N)=O)C(=O)N[C@@H](CC(C)C)C(=O)NCC(=O)N[C@@H](CCCCN)C(=O)N[C@@H](Cc1cnc[nH]1)C(=O)N[C@@H](CC(C)C)C(=O)N[C@@H](CC(N)=O)C(=O)N[C@@H](CO)C(=O)N[C@@H](CCSC)C(=O)N[C@@H](CCC(=O)O)C(=O)N[C@@H](CCCNC(=N)N)C(=O)N[C@H](C(=O)N[C@@H](CCC(=O)O)C(=O)N[C@@H](Cc1c[nH]c2ccccc12)C(=O)N[C@@H](CC(C)C)C(=O)N[C@@H](CCCNC(=N)N)C(=O)N[C@@H](CCCCN)C(=O)N[C@@H](CCCCN)C(=O)N[C@@H](CC(C)C)C(=O)N[C@@H](CCC(N)=O)C(=O)N[C@@H](CC(=O)O)C(=O)N[C@H](C(=O)N[C@@H](Cc1cnc[nH]1)C(=O)N[C@@H](CC(N)=O)C(=O)N[C@@H](Cc1ccccc1)C(=O)O)C(C)C)C(C)C,-,-,0,0
COc1cc(-c2cc(C(=O)N3CCN(c4ccccn4)CC3)c3ccccc3n2)cc(OC)c1OC,8.2µM,0,0,0
NC(=S)N/N=C/c1c(O)c(Br)cc2oc3c(c12)CCCC3,21µM,0,0,0
CSc1nnc(N2C(=O)C(O)=C(C(=O)c3ccco3)C2c2ccccc2)s1 (stereo not given),0,?,0,0
CC1Cc2nc(SCC(=O)Nc3nccs3)n(C)c(=O)c2S1 (stereo not given),0,0,50µM,0
Cc1ccc(C2SCC(=O)N2Cc2cn3ccsc3n2)o1 (stereo not given),0,0,56.2µM,0
O=C(Nc1cccc(F)c1)/C(=C\c1ccco1)NC(=O)c1cccs1,0,0,56.2µM,0
CCCOC(=O)c1c(NC(=O)C2CCCO2)sc(C(=O)OC)c1C (stereo not given),?,0,6.3µM,0
O=C(O)c1cc(-c2ccco2)nc2ccc(Br)cc12,?,0,12.6µM!,0
O=C(NCC1CCCO1)c1cc(-c2ccco2)nc2ccccc12 (stereo not given),0,0,0,0

# Source: PubChem BioAssay (National Center for Advancing Translational Sciences (NCATS))
